Hit rate of the full screen: of about 360,000 compounds, about 1,100 (0.31%) were called active. Cut-off read from the data, not from the text of the source: active = activity change below about -30%; inactive = the rest. Shown is part of a subset that was picked to be rich in actives.
Each compound was assayed on cytosolic chaperonin (CCT/TRiC complex) (assay: High-Throughput Screening for Modulators of Cytosolic Chaperonin Activity). Details: purified chaperonin ATPase assay, HTRF ADP detection, 30 min; hits give low values.
In short: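 Enzyme 40 or 20 nM (batch-dependent) in Tris pH 7.4/KCl/MgCl2/DTT; cpd 76 uM single point; ATP 10 uM; 30 min 37 °C; Transcreener ADP HTRF detection, 30 min RT; ratio 665/615.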
For `CN1CCN(CC#CCC2(O)c3ccccc3-c3ccccc32)CC1`, the activity change was -0.316% (inactive). `CSCCC(=O)N1CCCC(CNC(=O)c2ccccc2Cl)C1` (configuration not stated) was tested, and the activity change was -0.386% (inactive). For `O=C(NCc1ccccc1)C(=O)NCC1OCCN1S(=O)(=O)c1ccc(Br)cc1` (configuration not stated), the activity change was -1.3% (inactive). In the case of `COc1cccc(NC(=O)CSc2nnc(C3CCCCC3)n2N)c1`, the activity change is reported as -45.1% (active). With `CCOC(=O)C1CCN(C(=O)COc2cc(C)c(Br)c(C)c2)CC1` the activity change was -2.02% (inactive). For `Cc1c(CN2CCC(CO)(CCOc3ccccc3)CC2)[nH]c2ccc(Cl)cc12`, the activity change was -56% (active). With `CCOCCCN1C(=O)C2C(C(=O)Nc3ccc(OCC)cc3)C3C=CC2(O3)C1C(=O)NC1CCCCC1` (configuration not stated) the activity change was -2.83% (inactive). In the case of `CC(=O)c1c(C)n(-c2ccc(C)cc2)c2ccc(O)cc12`, the activity change is reported as -47.3% (active). For `COc1cc(NC(=O)c2ccc(-c3csc(C)n3)cc2)c(OC)cc1Cl`, the activity change was -4.58% (inactive). For `Cc1c(CC(=O)NCC(=O)NCC(=O)O)c(=O)oc2cc3oc4c(c3cc12)CCCC4`, the activity change was -2.16% (inactive). With `Nc1ccc(OCC(O)C[n+]2ccc(CCS(=O)(=O)[O-])cc2)cc1` (configuration not stated) the activity change was -32.1% (active). For `C=CS(=O)c1sc(Cl)c(N2CCOCC2)c1[N+](=O)[O-]` (configuration not stated), the activity change was -1.53% (inactive). In the case of `COC(=O)c1ccc(SCc2ccccc2)nc1`, the activity change is reported as -0.717% (inactive). With `COc1ccc(N)c(C)c1` the activity change was -0.166% (inactive). `O=C(CS(=O)(=O)c1ccccc1)Nc1ccc(S(=O)(=O)Nc2ccccn2)cc1` was tested, and the activity change was 0.548% (inactive). For `Cc1ccc(-c2c(C)n([O-])c3c([n+]2=O)CCC3)cc1`, the activity change was -0.716% (inactive). `Cc1onc(-c2c(Cl)cccc2Cl)c1C(=O)c1c[nH]c(C(=O)NC2CC2)c1` was tested, and the activity change was 0.407% (inactive). `CSCCC1NC2(C(=O)Nc3ccc(Cl)cc32)[C@@H]2C(=O)N(C3CCCC3)C(=O)[C@H]12` (some centres not stated) was tested, and the activity change was 1.03% (inactive). In the case of `COc1ccc(NC(=O)CS(=O)(=O)c2ccccc2)cc1`, the activity change is reported as -61% (active). In the case of `CC12CN(Cc3ccccc3)CC(C)(CN(Cc3ccccc3)C1)C2=NO`, the activity change is reported as 1.91% (inactive). `Cc1cc(C(F)F)nn1CC(=O)NC1CCCCCC1` was tested, and the activity change was -0.636% (inactive). In the case of `Cc1cccc(N)c1SC1CCCCC1O` (configuration not stated), the activity change is reported as -39.7% (active). `COC(=O)c1ccccc1NC(=O)CSc1ccccn1` was tested, and the activity change was -2.39% (inactive). `O=C(Nc1ccccc1-c1nnn(CC(=O)N2CCN(c3ccccc3)CC2)n1)c1cccs1` was tested, and the activity change was -3.64% (inactive). `O=C(NCc1ccco1)C1CCCN(S(=O)(=O)c2cccc3nonc23)C1` (configuration not stated) was tested, and the activity change was -0.959% (inactive). With `CCO[C@H]1OC(C(=O)N2CCN(Cc3ccccc3)CC2)=C[C@@H](c2cn(C(C)=O)c3ccccc23)[C@@H]1CCCO` the activity change was 0.631% (inactive). For `Cc1[nH]n(C)c(=O)c1C(=O)c1c(-c2c(Cl)cccc2Cl)noc1C`, the activity change was -45.8% (active). With `COC(=O)c1ccc(COc2cc([N+](=O)[O-])cc3cccnc23)cc1` the activity change was -0.442% (inactive). `O=C(Cc1ccccn1)c1ccc(O)cc1O` was tested, and the activity change was -0.381% (inactive). In the case of `O=C1/C(=C\c2cccnc2)CN(Cc2ccccc2)C/C1=C\c1cccnc1`, the activity change is reported as -1.65% (inactive). In the case of `COc1ccccc1N1CCN(C(=O)CSc2ncnc3c2cnn3-c2ccc(C)c(C)c2)CC1`, the activity change is reported as -0.613% (inactive). For `CCN(CC)CCCN=C(N)N`, the activity change was -0.0838% (inactive). For `COc1ccc(Nc2cc(Sc3ccc(OC)cc3)ncn2)cc1`, the activity change was -0.999% (inactive). For `O=C(NNC(=O)c1cccc(S(=O)(=O)Nc2ccc(Cl)cc2)c1)c1ccc(=O)[nH]c1`, the activity change was -0.309% (inactive). For `O=C(CSCc1ccccc1Cl)NNC(=O)c1ccccc1`, the activity change was -0.322% (inactive). For `COc1cccc(CNS(=O)(=O)c2csc(C(N)=O)c2)c1`, the activity change was 0.982% (inactive). `CCOC(=O)c1ccccc1NC(=O)c1c(N)n(C)c(=O)[nH]c1=O` was tested, and the activity change was 2.1% (inactive). `COc1ccc(-c2csc(NC(=O)c3ccc(N4C(=O)CCC4=O)cc3)n2)cc1OC` was tested, and the activity change was -39.6% (active). For `COC(=O)[C@@]1(Cc2ccc(F)cc2)[C@H]2c3cc(C(=O)N(C)C)n(CCc4c[nH]c5ccc(OC)cc45)c3C[C@H]2CN1C(=O)c1ccccc1`, the activity change was -0.685% (inactive). `O=C1c2ccccc2C(O)N1Cc1ccccc1` (configuration not stated) was tested, and the activity change was -1.07% (inactive). For `Cc1ccc(CNC(=O)CCN2C(=O)[C@@H]3Cc4ccccc4CN3C2=O)cc1`, the activity change was -0.496% (inactive). With `CCCSc1nsc(N)n1` the activity change was -1.36% (inactive). With `COC(=O)c1ccc(S(=O)(=O)c2ccc(C(=O)OC)s2)s1` the activity change was 1.17% (inactive). In the case of `COc1ccc(Nc2ncnc3sc(C)cc23)cc1`, the activity change is reported as -82.2% (active). For `CSCCC(NC(=O)C1CCC(C)CC1)C(=O)NCc1ccco1` (configuration not stated), the activity change was -5.62% (inactive). `O=C1CCC(=O)N1c1ccc(NCCc2ccccc2F)c([N+](=O)[O-])c1` was tested, and the activity change was -1.58% (inactive). With `CC(=O)c1cc2c(cc1NC(=O)CN1CCCCCC1)OCO2` the activity change was -1.13% (inactive). In the case of `O=C(NC(=O)c1cc(OCC(F)(F)F)ccc1OCC(F)(F)F)Nc1ccccc1`, the activity change is reported as -0.0973% (inactive). In the case of `OCC1(CCc2ccccc2)CCN(Cc2ccc3nsnc3c2)CC1`, the activity change is reported as -4.83% (inactive). In the case of `Brc1ccc(-c2csc(N/N=C/c3ccc4c(c3)OCO4)n2)cc1`, the activity change is reported as -49.7% (active). For `COc1ccc(-n2nc3c(c2NC(=O)c2ccc(N4C(=O)CCC4=O)cc2)CSC3)cc1`, the activity change was -0.865% (inactive). `CC1CCN(c2ccc(S(=O)(=O)Nc3cc(C(=O)O)cc(C(=O)O)c3)cc2[N+](=O)[O-])CC1` was tested, and the activity change was -0.243% (inactive). `Cc1cccc(-n2c(SCC(=O)Nc3cccc(S(=O)(=O)NC4=NCCCCC4)c3)nc3ccccc3c2=O)c1C` was tested, and the activity change was -6.85% (inactive). `COc1ccc(CCNC(=O)CCc2ccccc2O)cc1OC` was tested, and the activity change was -0.891% (inactive). For `Cc1cccc2c1cnn2C(=O)CCC(=O)NC1CCCCC1`, the activity change was 0.998% (inactive). `COc1ccc(N2C(=O)CCC(C(=O)N(C)C3CCCCC3)C2c2ccc(OC)c(OC)c2)cc1` (configuration not stated) was tested, and the activity change was -0.957% (inactive). `O=C1C2C3C=CC(C3)C2C(=O)N1c1ncc([N+](=O)[O-])s1` (configuration not stated) was tested, and the activity change was -1.62% (inactive). With `Cc1nn(CC(=O)NC2CCCCC2)c(=O)c2cccn12` the activity change was 0.008% (inactive). In the case of `CCc1ccccc1NC(=O)Cc1cn(C)c2ccccc12`, the activity change is reported as -2.82% (inactive). With `Cc1ccc(C)c(N2CCN(C(=O)CCCCCn3c(=S)[nH]c4ccc(N5CCOCC5)cc4c3=O)CC2)c1` the activity change was 1.65% (inactive). In the case of `O=C1CC(c2ccccc2)C(=O)N2C(=O)CC(c3ccccc3)C(=O)N12` (configuration not stated), the activity change is reported as -3.94% (inactive). With `COc1ccc(/C=C/C(=O)OCC(=O)NCc2cccs2)cc1OC` the activity change was -2.94% (inactive). `O=C(NCCCNC(=O)NC1CCCCC1)NC1CCCCC1` was tested, and the activity change was -1.85% (inactive). With `Nc1nc(NCC2CCCO2)nc(Nc2ccccc2F)c1[N+](=O)[O-]` (configuration not stated) the activity change was 0.16% (inactive). In the case of `Cc1ccc2nc(-c3ccncc3)cc(C(=O)Nc3ccc(OC(F)F)cc3)c2c1`, the activity change is reported as -2.42% (inactive). `NC(=O)c1nsc(C(=O)N(CCCN2CCOCC2)C(C(=O)NC2CCCCC2)c2ccc(Cl)cc2)c1N` (configuration not stated) was tested, and the activity change was -0.121% (inactive). `CN(C)S(=O)(=O)N1CCC(Oc2cccc(C(=O)NCCCC3CCCC3)c2)CC1` was tested, and the activity change was -87.6% (active). For `COc1ccc2c(C)cc3nnnn3c2c1`, the activity change was -38.8% (active). In the case of `CCc1ccc(CN(C)C(C)C(=O)Nc2ccc(S(=O)(=O)N3CCCC3)cc2)cc1` (configuration not stated), the activity change is reported as -0.65% (inactive). `CCN(CC)CCN1C(=O)C2C(C(=O)Nc3ccc(Br)cc3)C3C=CC2(O3)C1C(=O)NC1CCCCC1` (configuration not stated) was tested, and the activity change was -40.8% (active). For `Cc1ccc(CN2C(=O)CCC2C(=O)NCCCN2CCCCC2C)cc1` (configuration not stated), the activity change was 0.0456% (inactive). In the case of `COc1c(Br)cc2c(C)c(C(=O)N3CCOCC3)oc2c1Br`, the activity change is reported as -0.84% (inactive).
% is set by controls: 0 for no effect and ±100 for the full control effect.
